Only some compounds are listed: those with a hit (about 19% of all), similar ones and a draw of the others.
TDP1 cell CPT = DT40-hTDP1 cell growth loss with CPT. chicken DT40 Tdp1-/-;hTDP1 cells + 20 nM CPT, ATP luminescence, 48 h. Potency, µM (series often up to 46.2 µM), for inactives: at the top dose activity change, negative = growth inhibition, most hits filed as inhibitors. 420,000 compounds, 12% hits. AID 686979; note: potency is the fitted concentration of half-maximal effect; nearly all actives have a fitted effect of over 55% in size
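Chicken DT40 Tdp1-/- cells stably complemented with human TDP1 were seeded at 400 cells/well in medium containing 20 nM camptothecin, exposed to pin-transferred compounds, and grown at 37 °C for at least 48 hr. Viability was read as ATP luminescence.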
HT1080 IDH1KD tx = kills HT-1080 cells with IDH1 knockdown; 360,000 compounds, 2% hits; HT-1080 IDH1 knockdown viability, ATP luminescence, 48 h; Potency, µM (titrated, usually from 46.1 µM), for the others: at the top dose activity, negative = toxicity, actives largely listed as cytotoxic; AID 686971;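 note: potency is the fitted concentration of half-maximal effect; 0% = DMSO wells and -100% = cell-free medium wells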
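HT-1080-IDH1KD cells (IDH1 knocked down), 750/well in RPMI with 5% FBS, treated with compound 48 h at 37 degrees C. Viability by CellTiter-Glo luminescence, normalised to DMSO and no-cell wells; concentration-response curves classed.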
TDP1 cell noCPT = qHTS for Inhibitors of human tyrosyl-DNA phosphodiesterase 1 (TDP1): qHTS in cells in absence of CPT; DT40 Tdp1-/- hTDP1 cells, no CPT, ATP luminescence, 48 h; Potency, µM (highest dose often 46.2 µM), for inactives: at the highest dose activity change, negative = growth inhibition, usual class: inhibitors; 420,000 compounds, 15% hits; note: potency is the fitted concentration of half-maximal effect; nearly all actives have a fitted effect of over 55% in size
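Cells were dispensed at 400 per well, compounds added by pin tool, plates incubated ≥48 hr at 37 °C, then CellTiter-Glo added for 30 min at room temperature before luminescence reading. Line: DT40 Tdp1-/- complemented with hTDP1; camptothecin omitted.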
IL1B secr inh = blocks inflammasome-driven IL-1 beta release. THP-1 LPS/ATP IL-1B secretion, AlphaLISA, 16 h; active compounds read low. activity change, % at 57.5 µM. 360,000 compounds, 4.7% hits. AID 743279; in the data active = activity change below about -50%; inconclusive = mostly about -30% to -49%
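Secreted IL-1B measured by AlphaLISA bead assay after 16 h compound exposure of THP-1 cells; compounds (final up to 57.5 uM) added 1 h before LPS (250 ng/mL) and ATP (1.25 mM) stimulation; lower signal means less secretion.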
HT1080NT lethal = kills 2HG-producing HT-1080-NT fibrosarcoma cells; HT-1080-NT fibrosarcoma viability, CellTiter-Glo ATP luminescence, 48 h; Potency, µM (highest dose often 46.1 µM), without a hit: at the top dose activity, negative = less viability, actives largely listed as cytotoxic; 360,000 compounds, 1.6% hits;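 note: NT is the 2HG producing partner of a matched IDH1 knockdown line; potency is the fitted concentration of half-maximal effect; 0% = DMSO-treated cells and -100% = media-only wells without cells; nearly all actives have a fitted effect of over 55% in size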
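750 cells/well, RPMI + 5% FBS; 2 h settle, compound pin-transfer, 48 h at 37 degrees C. CellTiter-Glo 10 min RT, luminescence. Normalized to DMSO and media-only wells.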
An asterisk follows results filed as active; [ ] = remark or other dose. Unless noted, calls come from the whole dose curve; as a rule, active = well fitted curve in the direction sought with a large enough effect; inconclusive = small, poorly fitted or top-dose-only effect, or another doubt; inactive = no such curve, though single readings can be large; an effect the other way counts as inactive or inconclusive. Unless noted, % is set by controls: 0 for no effect and ±100 for the full control effect.

`O=C(CSc1nnnn1-c1ccccc1)N1CCc2ccccc21` gave TDP1 cell CPT -11%, HT1080 IDH1KD tx 8%[9.24 µM], TDP1 cell noCPT -6%, IL1B secr inh 18 and HT1080NT lethal 4%.
`OCCNc1nc(Nc2cccc(O)c2)nc2ccccc12` gave TDP1 cell CPT inconclusive, HT1080 IDH1KD tx 0%, TDP1 cell noCPT inconclusive, IL1B secr inh -105* and HT1080NT lethal -11%.
For CCCn1c(-c2cccc([N+](=O)[O-])c2)nc2c1c(=O)[nH]c(=O)n2Cc1ccccc1 the results were TDP1 cell CPT 21µM*, HT1080 IDH1KD tx -5%, TDP1 cell noCPT 16µM*, IL1B secr inh -5 and HT1080NT lethal -9%.
`O=C(Cc1cccs1)NNC(=S)NC(=O)c1ccccc1` gave TDP1 cell CPT inconclusive, HT1080 IDH1KD tx -15%, TDP1 cell noCPT 15µM*, IL1B secr inh 0 and HT1080NT lethal -1%.
For CCOC(=O)C1(Cc2ccc(Cl)cc2)CCN(C(=O)c2sc(C)nc2C)CC1 the results were TDP1 cell CPT 12µM*, HT1080 IDH1KD tx -25%, TDP1 cell noCPT 9.2µM*, IL1B secr inh inconclusive and HT1080NT lethal -5%.
`Cc1ccc(N2C(=S)NC3c4cc(Cl)ccc4OC2(C)C3C(=O)N(C)C)cc1` (configuration not stated) gave TDP1 cell CPT -12%, HT1080 IDH1KD tx -22%, TDP1 cell noCPT 3%, IL1B secr inh 2 and HT1080NT lethal -10%.
`CS/C(=N\S(=O)(=O)c1cccs1)Nc1ccc(Cl)cc1` gave TDP1 cell CPT -26%, HT1080 IDH1KD tx -20%, TDP1 cell noCPT inconclusive, IL1B secr inh 0 and HT1080NT lethal -14%.
For CCn1nc(C)cc1C(=O)NCC1CCC2(CCN(Cc3ccccc3F)CC2)O1 (configuration not stated) the results were TDP1 cell CPT -12%[9.04 µM] and TDP1 cell noCPT inconclusive.
`COCc1cc(CN2CCCC(C(=O)Nc3ccc(-c4ccco4)cc3)C2)ccc1OC` (configuration not stated) gave TDP1 cell CPT inconclusive, HT1080 IDH1KD tx inconclusive, TDP1 cell noCPT inconclusive, IL1B secr inh -30 and HT1080NT lethal inconclusive.
Screening CCNC(=O)c1c(NC(=O)c2nc(SC)ncc2Cl)sc2c1CCCC2 returned TDP1 cell CPT -25% and TDP1 cell noCPT inconclusive.
CC(C)NC(=O)N1CC(c2ccccc2)C(c2ccc(Cl)cc2)=N1 (configuration not stated) was read as TDP1 cell CPT 12µM*, HT1080 IDH1KD tx -2%, TDP1 cell noCPT 18µM*, IL1B secr inh 5 and HT1080NT lethal -5%.
`CC(C)CCNC(=O)Nc1cc(C(=O)NCc2cccc(F)c2)ccc1N1CCCC1` gave TDP1 cell CPT -24% and TDP1 cell noCPT inconclusive.
For CN1CCN(C(=O)Cn2c(=O)oc3cc(S(=O)(=O)NCc4ccccc4)ccc32)CC1 the results were TDP1 cell CPT inconclusive, HT1080 IDH1KD tx -5%, TDP1 cell noCPT -26%, IL1B secr inh -1 and HT1080NT lethal 3%.
`COc1ccc(CC2=CC(=O)c3ccccc3C2=O)cc1` gave TDP1 cell CPT 1.8µM*, HT1080 IDH1KD tx inconclusive, TDP1 cell noCPT 2.1µM*, IL1B secr inh -98* and HT1080NT lethal inconclusive.
`COc1ccc(N(CC(=O)N2CCN(c3cccc(Cl)c3)CC2)S(=O)(=O)c2c(C)noc2C)cc1` gave TDP1 cell CPT 16µM*, HT1080 IDH1KD tx -8%, TDP1 cell noCPT 18µM*, IL1B secr inh -13 and HT1080NT lethal 0%.
For NC(=O)c1ccc(NC(=O)CNc2cc(S(=O)(=O)N3CCOCC3)ccc2N2CCCC2)cc1 the results were TDP1 cell CPT -22%, HT1080 IDH1KD tx 3%, TDP1 cell noCPT inconclusive, IL1B secr inh -5 and HT1080NT lethal 1%.
`O=C(Nc1cccc(-c2nc3ccccc3o2)c1)c1cc([N+](=O)[O-])ccc1N1CCOCC1` gave TDP1 cell CPT inconclusive and TDP1 cell noCPT 8.2µM*.
CCCc1nc2ccc(C(=O)OC)cn2c1Cc1ccc(C)cc1 was read as TDP1 cell CPT 18µM*, HT1080 IDH1KD tx -21%, TDP1 cell noCPT 23µM*, IL1B secr inh 17 and HT1080NT lethal inconclusive.
Screening O=C(c1cc([N+](=O)[O-])cc([N+](=O)[O-])c1)N(Cc1nnc(-c2ccccc2Cl)o1)C1CC1 returned TDP1 cell CPT inconclusive, HT1080 IDH1KD tx -1%, TDP1 cell noCPT 18µM*, IL1B secr inh 26 and HT1080NT lethal 1%.
O=C(Cn1cc(C(=O)c2ccccc2)c(=O)c2cc3c(cc21)OCCO3)Nc1ccc(F)c(F)c1 was read as TDP1 cell CPT 18µM* and TDP1 cell noCPT inconclusive.
For CCN(Cc1cccc(F)c1)C(=O)c1ccc2ccccc2n1 the results were TDP1 cell CPT -29%, HT1080 IDH1KD tx -3%, TDP1 cell noCPT inconclusive, IL1B secr inh 44 and HT1080NT lethal -10%.
For COc1cccc(CNC(=O)c2ccc(-n3c(C)cc4c3CCCC4)cc2)c1 the results were TDP1 cell CPT -83% and TDP1 cell noCPT 16µM*.
`Cc1ccc2nc(SCc3nc(-c4ccc(Cl)cc4)no3)[nH]c2c1` gave TDP1 cell CPT 16µM* and TDP1 cell noCPT 23µM*.
Screening CCCCCCC=C1CCC(CN2CCCC2)C1=O (configuration not stated) returned TDP1 cell CPT 2.9µM*, HT1080 IDH1KD tx inconclusive, TDP1 cell noCPT 4.1µM*, IL1B secr inh -22 and HT1080NT lethal inconclusive.
`COc1cc(SC)ccc1C(=O)Nc1ccc(S(=O)(=O)N2CCCC2)cc1` gave TDP1 cell CPT -18%, HT1080 IDH1KD tx -23%, TDP1 cell noCPT -11%, IL1B secr inh 19 and HT1080NT lethal -9%.
Screening CC1(C)OC(=O)C2=C(C[C@@H](CCOCc3ccccc3)O[C@@H]2c2ccc(F)cc2)O1 returned TDP1 cell CPT inconclusive, HT1080 IDH1KD tx -9%, TDP1 cell noCPT inconclusive, IL1B secr inh 0 and HT1080NT lethal -10%.
For CCOc1ccc(NC(=O)CSc2ccc(-c3ccccn3)nn2)cc1 the results were TDP1 cell CPT inconclusive, HT1080 IDH1KD tx -5%, TDP1 cell noCPT inconclusive, IL1B secr inh 41 and HT1080NT lethal -2%.
CC(=O)c1cc(NC(=O)c2ccc([N+](=O)[O-])cc2)c(=O)oc1C was read as TDP1 cell CPT inconclusive, HT1080 IDH1KD tx 18%, TDP1 cell noCPT 23µM*, IL1B secr inh -18 and HT1080NT lethal 13%.
CC(C)c1nc2oc3c(=O)[nH]cnc3c2c2c1COC(C)(C)C2 was read as TDP1 cell CPT -5%, HT1080 IDH1KD tx -1%, TDP1 cell noCPT 9%, IL1B secr inh 4 and HT1080NT lethal 5%.
`O=[N+]([O-])c1cc(-c2nnc(-c3ccccc3)o2)ccc1Oc1ccc(Cl)cc1` gave TDP1 cell CPT -21%, HT1080 IDH1KD tx -1%, TDP1 cell noCPT -28%, IL1B secr inh 8 and HT1080NT lethal 4%.
CCC(C)NC(=O)c1ccccc1NC(=O)CN1C(=O)c2cccc3cccc1c23 (configuration not stated) was read as TDP1 cell CPT -1% and TDP1 cell noCPT 1%.

From PubChem
